Bioassay records: PubChem BioAssay, National Center for Advancing Translational Sciences (NCATS)
G9a inh: blocks human histone lysine methyltransferase G9a; Potency, µM (titrated, usually from 102 µM), for inactives: at the top dose activity, negative = inhibition, most hits filed as inhibitors; AID 504332; G9a H3K9 monomethylation, AlphaScreen, 2 h; Q96KQ7; 8.8% of 350,000 active; further: on the % scale 0 is the no-effect control and ±100 the full control effect; nearly all actives have a fitted effect of over 75% in size
Target sequence (Q96KQ7 913-1193 limits assumed): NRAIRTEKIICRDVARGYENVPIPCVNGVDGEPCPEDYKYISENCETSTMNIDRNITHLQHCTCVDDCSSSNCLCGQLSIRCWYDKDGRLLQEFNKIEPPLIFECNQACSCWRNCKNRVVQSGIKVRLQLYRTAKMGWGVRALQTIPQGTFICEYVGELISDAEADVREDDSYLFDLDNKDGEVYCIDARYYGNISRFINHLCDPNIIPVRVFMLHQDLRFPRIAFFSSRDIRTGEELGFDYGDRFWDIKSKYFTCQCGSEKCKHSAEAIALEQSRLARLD
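Step 1: enzyme (final 20 nM) with compound, 15 min RT. Step 2: substrate peptide 500 nM and SAM 20 uM, 2 h RT. Step 3: anti-H3K9me1 antibody and AlphaScreen beads, 10 min, then plate read.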
BAZ2B inh: BAZ2B (human) inhibition; 4.4% of 360,000 active; Potency, µM (doses to about 114 µM), without a hit: at the top dose activity change, negative = inhibition, hits mostly inhibitors; AlphaScreen BAZ2B-H3K14Ac peptide displacement; AID 504333; Q9UIF8; further: on the % scale 0 is the no-effect control and ±100 the full control effect; nearly all actives have a fitted effect of over 60% in size
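In this displacement format the biotinylated H3(5-23) peptide acetylated at Lys14 serves as ligand at 50 nM, with BAZ2B at 50 nM in PBS pH 7.4 containing 0.01% Tween-20. Donor and acceptor beads are 10 ug/mL final.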
Sfp inh: blocks B. subtilis Sfp PPTase activity; AID 1490; Biochemical Sfp PPTase activity, qHTS; Potency, µM, for the others: largest response in the series, negative = inhibition, hits mostly inhibitors; 3.5% of 310,000 active;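 further: the enzyme is Sfp with the accession as filed and its product quenches rhodamine fluorescence; 0% = enzyme reaction without inhibitor and -100% = no enzyme wells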
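Fluorescence-quenching assay with 15 nM Sfp, 5 uM rhodamine-CoA and 12.5 uM BHQ-2-labelled ybbR peptide in pH 7.6 Hepes/MgCl2 buffer. Enzyme was pre-incubated with compound for 15 min at room temperature. Rate was taken from the 30-min fluorescence change (525/598 nm).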
HP1b binding inh: blocks HP1-beta chromodomain binding to methylated histone tails; P83916; AlphaScreen HP1-beta / biotin-H3K9me3 peptide binding; Potency, µM (series often up to 114 µM), for inactives: at the highest dose activity change, negative = inhibition, hits mostly inhibitors; 0.56% of 390,000 active; AID 540317; further: nearly all actives have a fitted effect of over 70% in size
Target sequence (P83916 whole entry, looked up): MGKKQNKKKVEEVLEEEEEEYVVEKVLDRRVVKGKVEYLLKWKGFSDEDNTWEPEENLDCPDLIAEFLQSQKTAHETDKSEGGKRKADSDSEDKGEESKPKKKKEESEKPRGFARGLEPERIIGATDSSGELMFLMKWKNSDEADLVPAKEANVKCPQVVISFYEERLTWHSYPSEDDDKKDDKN
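AlphaScreen: HP1-beta (50 nM) preformed 30 min with biotin-H3(1-18)K9me3 peptide (50 nM) in PBS pH 7.4, 0.01% Tween-20. Compound added for 30 min at RT, then streptavidin donor/nickel chelate acceptor beads (10 ug/mL) for 30 min.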
TDP1 block: inhibitors of human tyrosyl-DNA phosphodiesterase TDP1 | Potency, µM (series often up to 130 µM), inactives show at the highest dose activity change, negative = inhibition, most hits filed as inhibitors | recombinant TDP1, AlphaScreen DNA substrate cleavage | 0.28% of 350,000 active | AID 485290 | Q9NUW8; further: on the % scale 0 is the no-effect control and ±100 the full control effect; nearly all actives have a fitted effect of over 40% in size
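Compounds were preincubated with Tdp1 (1 nM final) for 15 min at room temperature before substrate (15 nM final) started a 5 min reaction; beads (10 ug/ml final) were then added for 10 min before AlphaScreen detection.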
JMJD2A Tudor: blocks the human JMJD2A Tudor domain. 4.4% of 390,000 active. Potency, µM (titrated, usually from 114 µM), without a hit: at the highest dose activity change, negative = inhibition, most hits filed as inhibitors. AlphaScreen JMJD2A-Tudor / H3K4me3 peptide binding. AID 504339; further: on the % scale 0 is the no-effect control and ±100 the full control effect; nearly all actives have a fitted effect of over 50% in size
Starred values were filed as active, the others as inactive; ? = inconclusive; / = no result shown; ! = not confirmed by another sample; [ ] = dose if it differs, or a comment. Compounds with a hit are over-represented: about 12% of the library has one in this group of screens. The call rests on the fitted dose curve; in most records, active means well fitted curve in the direction sought with a large enough effect; inconclusive means small, poorly fitted or top-dose-only effect, or another doubt; inactive means no such curve, though single readings can be large; an effect the other way counts as inactive or inconclusive. Potency means the concentration at half of the fitted maximal effect.

SMILES	G9a inh	BAZ2B inh	Sfp inh	HP1b binding inh	TDP1 block	JMJD2A Tudor
O=C(Oc1ccccc1)N1CCC[C@@]2(CCN(Cc3nccs3)C2)C1	-6%[12.7 µM]	/	20%	/	/	/
O=C(N/N=C/c1c(O)n(C2CCCCC2)c(=S)[nH]c1=O)c1ccccc1	?	-1%	26%	68%	3%	79µM*
NC1CCCCC1N=Cc1c(O)n(CCc2ccc(F)cc2)c(=O)[nH]c1=O (stereo unspecified)	1µM*	45µM*	3%	25%	3%	-20%
OCCN1CCN(CCCN2c3ccccc3Sc3ccc(C(F)(F)F)cc32)CC1	11µM*!	?	-6%	10%	5%	79µM*
Cn1c(=O)c2c(nc(N/N=C/c3c(O)n(-c4ccccc4)c(=S)[nH]c3=O)n2C)n(C)c1=O	-6%[59 µM]	-11%	79µM*	-2%	2%	?
CC1=C(O)C(=O)C=C2C1=CC=C1C2(C)CCC2(C)C3CC(C)(C(=O)O)CCC3(C)CCC12C (stereo unspecified)	/	/	/	?	/	20µM*
NCCCC[C@H](N[C@@H](CCc1ccccc1)C(=O)O)C(=O)N1CCC[C@H]1C(=O)O	10µM*!	-4%	17%	66%	12%[21 µM]	-17%
CN(CCOc1ccc(C=C2C(=O)NC(=O)NC2=O)cc1)c1ccccn1	45µM*	-23%	79µM*	20%	-2%	?
O=c1[nH]c(=O)n(Cc2ccc(F)cc2)c(O)c1/C=N/Nc1ccccc1	10µM*	-15%	-8%	8%	12%	-32%
CC(CCC(=O)O)C1CCC2C3C(=O)CC4CC(=O)CC[C@@]4(C)C3CC(=O)[C@]12C (stereo partly specified)	-6%[2.33 µM]	/	8%	/	14%	/
COc1ccc(C(Nc2cccc([N+](=O)[O-])c2)P(=O)(OC(C)C)OC(C)C)cc1 (stereo unspecified)	-5%	-18%	5%	43%	/	-1%
Cn1cc([N+](=O)[O-])c(C(=O)Nc2ccc3c(C(F)(F)F)cc(=O)oc3c2)n1	28%	-13%	16%	34%	4%	5%
c1cc(CN2CC3(CCNCC3)C2)ccn1	-6%[12.7 µM]	/	-11%	/	/	/
O=C1NC(=O)N(c2cccc(Br)c2)C(=O)/C1=C/c1ccsc1	10µM*	-2%	20µM*	29%	0%	-11%
CCN(CC)CCOc1ccccc1C(=O)CCc1ccccc1	?	/	21%	/	/	/
O=C(O)C1Sc2[nH]c(=O)sc2C2c3cc(Cl)ccc3OC(=O)C12 (stereo unspecified)	28µM*	?	50µM*	-16%	2%	?
Cc1ccccc1N1C(=O)NC(=O)/C(=C/c2ccc(N3CCOCC3)o2)C1=O	?	-19%	8%	28%	6%	1%
CCOC(=O)c1cc(C)sc1/N=C/C1C(=O)NC(=S)NC1=O	40µM*	-33%	20µM*	-16%	-4%	?
Cn1c(O)c(C(=N)COc2ccccc2)c(=O)n(C)c1=O	15%[0.0925 µM]	6%	4%	21%	-2%	-7%
Cc1cc(C)cc(N2C(=O)NC(=O)/C(=C\c3cc(C)n(C)c3C)C2=O)c1	?	-6%	-8%	6%	0%	-19%
CCOc1ccc(N2C(=O)/C(=C\c3cccs3)C(=O)NC2=S)cc1	7.1µM*	-33%	13µM*	23%	4%	35µM*
O=C1NC(=S)N(c2ccccc2F)C(=O)/C1=C\c1cccs1	1.3µM*	50µM*	11µM*	-12%	-6%	50µM*
CN1CN(c2ccccc2)C2(CCN(CCCSc3ccccc3NC(=O)/C=C/c3ccccc3)CC2)C1=O	/	/	/	?	/	40µM*
NCCCCN=C(N)N	29%[12.7 µM]	/	5%	/	8%[56.1 µM]	/
C=C(C)[C@H]1[C@H]2OC(=O)[C@@H]1[C@]1(O)C[C@H]3O[C@]34C(=O)O[C@H]2[C@@]14C	20%[21.5 µM]	/	11%	/	-5%[21 µM]	/
SMILES	G9a inh	BAZ2B inh	Sfp inh	HP1b binding inh	TDP1 block	JMJD2A Tudor
CC1(C)CC(=O)C2=C(C1)OC(N)=C([N+](=O)[O-])C2c1ccc(C#N)s1 (stereo unspecified)	-9%[12.7 µM]	?	35µM*	10%	-6%	-15%
O=C(O)CNC1c2ccccc2CSc2ccccc21 (stereo unspecified)	/	/	/	5%	/	18µM*
Cc1ccccc1N1C(=O)/C(=C/c2ccco2)C(=O)NC1=S	1.8µM*	1.1µM*	20µM*	/	/	/
O=C1NC(=O)N(c2ccc(F)cc2)C(=O)/C1=C/c1ccsc1	14µM*	-13%	?	54%	-3%	-11%
Cn1c(O)c(C(=Nc2ccccc2)SCc2ccc(Cl)cc2)c(=O)n(C)c1=O	?	?	45µM*	60%	/	?
CCOC(=O)c1ccc(NC(c2ccc(N(C)C)cc2)P(=O)(OC(C)C)OC(C)C)cc1 (stereo unspecified)	35µM*	32µM*	-6%	?	10%	50µM*
O=C(O)CCn1cc(C=C2C(=O)NC(=S)NC2=O)c(-c2cccc(Cl)c2)n1	2.5µM*	?	22µM*	3%	-1%	50µM*
O=C(OCC(=O)N1CCOCC1)c1ccc[nH]c1=O	20µM*	/	2%	-4%	-4%	18µM*
ClC1=C(Cl)C(Cl)(C2(Cl)C(Cl)=C(Cl)C(Cl)=C2Cl)C(Cl)=C1Cl	/	/	?	/	-6%	/
N.N.N.N.N.N.N.N.N.N.N.N.N.N.O.O.[Cl-].[Cl-].[Cl-].[Cl-].[Cl-].[Cl-].[Ru].[Ru].[Ru]	3.2µM*	/	/	/	15%[56.1 µM]	/
Cc1cccc(N2C(=O)NC(=O)/C(=C/c3cc4c(cc3[N+](=O)[O-])OCO4)C2=O)c1	8.9µM*	-28%	35µM*	?	-1%	79µM*
CCCCC(=O)N/N=C/c1c(O)n(C2CC2)c(=S)[nH]c1=O	6%[59 µM]	?	13%	38%	8%	-8%
C=CCn1c(-c2ccc([N+](=O)[O-])cc2)n[nH]c1=S	5.6µM*	-4%	-10%	6%	8%	8.9µM*
N#Cc1ccc(CN2CC[C@@]3(CCCNC3)C2)cc1	-10%[12.7 µM]	/	5%	/	/	/
CCSC(=O)Cl	/	/	/	/	15%	/
O=C1NC(=O)C(=Cc2cccs2)C(=O)N1	/	/	/	15%[57 µM]	/	0%
CN1CCN(c2ccccc2NC(=O)c2ccc(-c3ccc(Cl)c(Cl)c3)o2)CC1	49%	-7%	7%	-2%	6%	50µM*
NCCCCC(NC(CCc1ccccc1)C(=O)O)C(=O)N1CCCC1C(=O)O (stereo unspecified)	-46%[2.33 µM]	/	-7%	/	10%[56.1 µM]	/
C/C(CC(c1ccccc1)c1c(O)c2ccccc2oc1=O)=N\NC(N)=S (stereo unspecified)	?	2%	?	-20%	3%	1.3µM*
